# LASV entry inh: inhibitors of Lassa virus binding or cell entry. AID 540256. 300,000 tested, 1.2% active. Potency, µM (top dose mostly 37.9 µM), without a hit: top-dose activity change, negative = inhibition, most hits filed as inhibitors. Lassa virus pseudotype entry inhibition, cell reporter; calls by dose curve; tested in HEK293 cells; also: potency is read from the fitted curve at half-maximal effect; % is scaled to controls: 0 for no effect and ±100 for the full control effect; nearly all actives have a fitted effect of over 50% in size
# Pf growth 48h: P. falciparum growth inhibition at 48 hours (one generation). P. falciparum luciferase growth in erythrocytes, 48 h. Potency, µM (series often up to 28.7 µM), without a hit: top-dose activity change, negative = inhibition, hits mostly inhibitors. 310,000 tested, 5.9% active; also: potency is read from the fitted curve at half-maximal effect; % is scaled to controls: 0 for no effect and ±100 for the full control effect
#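 Luminescence readout; reporter = integrated firefly luciferase in P. falciparum. RBC culture at 2% hematocrit, 0.1% parasitemia final, 37 C/5% CO2; decreased signal taken as growth inhibition.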
# Pf growth 96h: inhibits malaria parasite growth, 96 h. AID 504834. 320,000 tested, 6.9% active. Potency, µM (series often up to 28.7 µM), inactives show at the top dose activity change, negative = inhibition, usual class: inhibitors. P. falciparum luciferase reporter growth, 96 h; also: potency is read from the fitted curve at half-maximal effect; % is scaled to controls: 0 for no effect and ±100 for the full control effect
#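 96 h incubation, 37 C, 5% CO2, of luciferase-reporter P. falciparum-infected RBCs (2% hematocrit, 0.05% parasitemia final) with test compounds; endpoint luminescence.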
# Shiga inhibitor: inhibitors of Shiga toxin in Vero cells; 290,000 tested, 9.2% active; inhibition, % at 38.7 µM; Vero cells, Shiga toxin protein synthesis inhibition reporter; in the data active = inhibition mostly above about 28%, no sharp cut-off; inactive = mostly below about 43%; also: 0% is about no effect
# Marburg entry inh: inhibitors of Marburg virus binding or cell entry; Marburg virus pseudotyped entry inhibition, cell reporter; Potency, µM (doses to about 37.8 µM), for inactives: at the top dose activity change, negative = inhibition, usual class: inhibitors; 300,000 tested, 1.8% active; calls by dose curve; tested in HEK293 cells; also: potency is read from the fitted curve at half-maximal effect; % is scaled to controls: 0 for no effect and ±100 for the full control effect
# CHX counter: affects cycloheximide protein synthesis inhibition readout, counter-screen. cell reporter, cycloheximide protein synthesis inhibition counterscreen. max response, %. 300,000 tested, 12% active; in the data active = max response mostly above about 13%, no sharp cut-off; inactive = mostly below about 14%; also: read at 38.3 µM for the half of the compounds with a filed dose; 0% is about no effect
# The depositor's hits bear a star; ? = inconclusive; . = not tested or not shown; ! = not confirmed by another sample; [ ] = another dose, or the depositor's remark. This is a sample that favours compounds with a hit; in the whole collection about 19% have one here. Unless noted, calls follow the shape of the dose curve; as a rule, active = well fitted inhibition curve with a large enough effect; inconclusive = small, poorly fitted or top-dose-only effect, or another doubt; inactive = no such curve, though single readings can be large or run the other way.
SMILES,LASV entry inh,Pf growth 48h,Pf growth 96h,Shiga inhibitor,Marburg entry inh,CHX counter
O=[N+]([O-])c1ccc(-c2ccc(/C=N/Nc3nc(NCc4ccccc4)nc(N4CCOCC4)n3)o2)cc1,8%[46.1 µM],1.5µM*,?,37,10µM*,9
Cc1cc(C(=O)COC(=O)c2ccc(O)cc2)c(C)n1Cc1ccco1,?,143%,77%,66*,?,67*
COc1ccccc1C(=O)Nc1nc(N)n(-c2ccccc2)n1,16%,0%,218%,2,10%,7
O=C(NC1CCCCC1)N1CCN(c2ccccc2)CC1,-2%,?,-19%,15,-1%[46.1 µM],-3
Cc1cccc(-c2noc(CCCC(=O)N3CCOCC3)n2)c1,-5%,39%,.,11,12%,11*
COc1ccc(N2Cc3ccc(OC)c(OC)c3C2=O)cc1,.,139%,101%,76*,.,48*
C=CCOc1ccccc1CN(C(=O)CCl)c1ccc2c(c1)OCO2,-19%,?,12µM*,49*,?,17*
CCc1ccc(C(O)(C(C)C)C(CN2CCOCC2)c2ccccc2)cc1 (stereo unspecified),.,5.2µM*,-1%,-3,.,-2
O=C(c1ccc(F)cc1)N1C2CCC1CC(O)(c1ccc(F)cc1)C2 (stereo unspecified),-21%,-3%,68%,-11,-25%,5
c1ccc(-c2ncc3c(ccc4ccccc43)n2)cc1,3.5µM*,291%,1%,74*,?,58*
O=C1NC(c2ccccc2Cl)=N/C1=C/c1ccco1,?,15%,-30%,61*,20%[46.1 µM],38*
CCOc1ccc(-c2nc(-c3cccnc3)no2)cc1,10µM*,173%,156%,23*,5.6µM*,31*
O=C(O)/C=C/C(=O)Nc1cccnc1,2%,-3%,-1%,-10,?,-1
Cc1nc(-c2noc(-c3ccccc3Cl)n2)c(C(F)(F)F)o1,.,92%,19%,47*,.,61*
COc1ccc(CCN(C)CC(O)COC(c2ccc(F)cc2)c2ccc(F)cc2)cc1OC (stereo unspecified),?,13µM*,10µM*,-10,5.6µM*,-3
CCC(=O)Nc1nc(NCc2ccccc2OC)n(-c2ccccc2)n1,.,20%,26%,-7,.,1
Cc1occc1C(=O)Nc1ccc2c(c1)OCCO2,6%,146%,-26%,100*,?,107*
COc1ccc(CNC(=O)Nc2cc(C)cc(C)c2)cc1,.,6%,8%,48*,.,24*
CN1CCc2[nH]c3ccc(C(=O)NN)cc3c2C1,-5%,?,.,-7,-5%,-1
Cc1ccc(-n2nc(C(=O)N3CCOCC3)cc2-c2ccc(Cl)cc2)cc1,?,?,?,-9,?,9
Cc1oc2c(CN3CCOCC3)c(O)ccc2c(=O)c1-c1ccc(Cl)cc1,.,?,9.3µM*,-1,.,1
Cc1ccc(S(=O)(=O)Nc2c(C)cc(C)nc2Cl)cc1,.,24%,2.6µM*,-4,.,4
Cc1ccccc1CNC(=O)CN1C(=O)CSc2ccc(S(=O)(=O)N(C)C)cc21,-10%[46.1 µM],.,.,.,.,.
CCOC(=O)c1ccc(NC(=O)c2cn(-c3ccccc3)nc2-c2ccc(C)cc2)cc1,13%[46.1 µM],.,.,.,.,.
O=C(Nc1cccc(S(=O)(=O)N2CCOCC2)c1)c1cc2c(s1)CCC2,-4%,-12%,.,-12,-10%,-2
SMILES,LASV entry inh,Pf growth 48h,Pf growth 96h,Shiga inhibitor,Marburg entry inh,CHX counter
COc1cc(CN2CCN(C(=O)c3ccc(-c4ccccc4)cc3)CC2)cc(OC)c1OC,?,14%,-4%,98*,?,19*
Fc1cccc(CSc2nc3ncc(Cl)cc3[nH]2)c1,10%,?,?,30,-4%[46.1 µM],20*
C[C@]12N[C@H](Cc3ccccc31)c1ccccc12,7%,.,.,.,14µM*!,.
CCNC(=O)NC(=O)COc1ccccc1C#N,-1%,77%,.,81*,2%,36*
COc1ccc(Cc2nnc(NC(=O)Nc3ccc(F)cc3)s2)cc1OC,.,3%[0.00184 µM],6%,4,.,-1
COc1cc(/C=C2\SC(=S)N(NC(=O)c3ccc(O)c(OC)c3)C2=O)ccc1O,-26%[46.1 µM],1%[0.00184 µM],33%,23,-12%[46.1 µM],21*
O=C(CSc1ccc(Cl)cc1)Nc1ccc(N2CCN(C(=O)c3ccc(Cl)cc3)CC2)cc1,?,-23%,?,-31,?,1
O=C1NC(=O)C(=Cc2ccco2)C(=O)N1,-4%[46.1 µM],.,.,.,?,.
COCCn1nnnc1CN1CCN2CCCC2C1 (stereo unspecified),13%,14%,.,-6,-9%,-4
Cc1ccc(C)c(S(=O)(=O)/N=C2\C=C(NS(=O)(=O)c3ccccc3)C(=O)c3ccccc32)c1,30%[46.1 µM],?,?,-7,-18%[46.1 µM],-4
COc1cc(/C=C2/C(=O)NN(c3ccc(C)c(Cl)c3)C2=O)cc([N+](=O)[O-])c1O,.,28%,-3%,1,.,-2
c1ccc2c(c1)OC(CCCN1CCCCC1)c1ccccc1S2 (stereo unspecified),-17%,13µM*,10µM*,-8,?,-5
COc1ccc(/C(C)=N/Nc2ncc(Cl)cc2Cl)c(O)c1,19%,?,?,33,5%,8
COc1cc2c(cc1OC)C(=O)Cc1ccc3c(c1CN(C)CC2)OCO3,.,9.3µM*,?,-43,.,-1
COc1ccc(CCN=C(N)NS(=O)(=O)c2ccc(OC)cc2)cc1,-23%,4%,?,-9,2%,-5
COc1ccc2c(c1OC)C(=O)N(c1nccs1)C2,?,98%,91%,66,-14%,34*
C/C(=N\Nc1ccc(C(F)(F)F)cn1)c1ccc(S(=O)(=O)NCc2ccco2)cc1,-18%,-4%,-5%,121*,?,72*
O=C(Nc1ccc(C(=O)Oc2ccccc2)c(O)c1)c1ccco1,7%,-10%,.,131*,5%,55*
CCCS(=O)(=O)C/C(N)=N/OC(=O)c1ccc(Cl)cc1,1%,29%,49%,69,-19%[14.2 µM],-2
Cc1ccc(NC(=O)C2(c3ccccc3)CCCC2)nc1,5%,.,.,.,?,.
O=[N+]([O-])c1cccnc1N/N=C/c1ccccc1O,?,136%,261%,78*,?,43*
Cn1c(CN2CCN(c3ccc(Cl)cc3)CC2)nc2ccccc21,20%,-12%,?,-21,?,5
Cc1cc(C)nc(SCC(=O)NC2CCCC2)n1,.,-1%,-2%,0,1%[46.1 µM],-4
Cc1ccc(-c2nc(N)n(S(=O)(=O)c3ccc(C)cc3)n2)cc1,?,13%,?,3,19%[46.1 µM],7
CCOC(=O)c1c(-c2ccc(C)o2)csc1NC(=O)CSc1nnnn1-c1ccccc1,-26%,?,.,14,?,6
